# Results as given in PubChem BioAssay AID1645882 (National Center for Advancing Translational Sciences (NCATS), 2021).
# Several values for one entry are separate records, joined by “and”; a condition that tells them apart may be missing. Equal values may be shown once. Hit rate of the full screen: of about 16,000 compounds, about 120 (0.75%) were called active. Roughly 4% stayed inconclusive and do not appear here. The call rests on the fitted dose curve; in most records, active means well fitted inhibition curve with a large enough effect; inconclusive means small, poorly fitted or top-dose-only effect; inactive means no such curve, though single readings can be large or run the other way. This excerpt belongs to a sample that is enriched for actives. Where a structure was tested more than once in an assay, its records may differ in their call.
# Biological target: Rap guanine nucleotide exchange factor 3 (Homo sapiens) (UniProt O95398)
# Test: Validation qHTS for antagonist of cAMP-regulated guanine nucleotide exchange factor 3 (EPAC1); further: nearly all actives have a fitted effect of over 75% in size;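 on activity change, negative = inhibition: plate controls were DMSO for no effect and ATA control for full effect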
# Conditions: EPAC1 Rap1B-BODIPY-GDP exchange, fluorescence; series mostly up to 150 µM; activity change, negative = inhibition: at the top concentration
# Outline: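 Nucleotide exchange followed as fluorescence loss when BODIPY-GDP leaves Rap1B (480 nm excitation, 540 nm emission), read at 5 min intervals over 30 min. Reaction: 100 nM EPAC1, 250 nM RAP1B-BODIPY-GDP, 50 uM GDP; ATA and DMSO define normalization.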
# Potency means the concentration at half of the fitted maximal effect.
# Chain of Rap guanine nucleotide exchange factor 3 (Homo sapiens) (O95398 whole entry, looked up): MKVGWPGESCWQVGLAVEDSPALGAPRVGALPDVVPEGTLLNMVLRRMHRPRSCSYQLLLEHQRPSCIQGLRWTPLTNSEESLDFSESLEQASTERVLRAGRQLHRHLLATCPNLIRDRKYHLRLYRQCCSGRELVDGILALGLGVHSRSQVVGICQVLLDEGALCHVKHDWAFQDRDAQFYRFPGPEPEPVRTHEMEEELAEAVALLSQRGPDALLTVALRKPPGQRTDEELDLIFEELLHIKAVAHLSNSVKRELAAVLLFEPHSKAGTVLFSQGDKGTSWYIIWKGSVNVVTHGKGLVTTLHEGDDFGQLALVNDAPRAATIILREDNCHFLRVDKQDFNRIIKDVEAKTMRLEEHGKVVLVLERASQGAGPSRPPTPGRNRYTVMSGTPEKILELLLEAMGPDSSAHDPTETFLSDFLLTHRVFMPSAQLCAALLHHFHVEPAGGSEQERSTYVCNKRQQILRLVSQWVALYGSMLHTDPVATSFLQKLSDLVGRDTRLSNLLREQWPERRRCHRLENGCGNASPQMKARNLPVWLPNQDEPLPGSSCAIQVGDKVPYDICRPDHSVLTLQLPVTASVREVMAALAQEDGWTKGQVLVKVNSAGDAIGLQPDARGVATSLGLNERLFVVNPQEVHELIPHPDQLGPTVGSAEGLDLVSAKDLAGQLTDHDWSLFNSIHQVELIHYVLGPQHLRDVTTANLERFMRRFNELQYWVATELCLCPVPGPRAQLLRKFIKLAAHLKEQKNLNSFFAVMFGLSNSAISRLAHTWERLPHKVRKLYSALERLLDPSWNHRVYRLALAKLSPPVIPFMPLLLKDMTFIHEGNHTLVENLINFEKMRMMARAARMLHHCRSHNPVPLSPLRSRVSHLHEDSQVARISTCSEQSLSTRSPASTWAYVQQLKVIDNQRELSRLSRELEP
Structure (SMILES),Potency,"activity change, negative = inhibition"
O=C1C=CC2=C3c4cc(O)c(O)cc4CC3(O)COC2=C1O (stereo not given),56.2 µM (active) and 25.1 µM (active),–
CN(CCOc1ccc(CC2SC(=O)NC2=O)cc1)c1ccccn1 (stereo not given),–,16.9% (inactive)
Cc1nc(N=Nc2cc(S(=O)(=O)O)c3cc([N+](=O)[O-])cc(S(=O)(=O)O)c3c2)c(COP(=O)(O)O)c(C=O)c1O,–,26.4% [at 75.8 µM] (inactive)
COc1cccc(-c2nc(N3CCNCC3)c3ccccc3n2)c1,–,17.1% (inactive)
Oc1ccc(CCNCCCCCCNCCc2ccccc2)cc1O,–,19% (inactive)
Cc1ccc(CN2C[C@H](Sc3ccccn3)C[C@H]2C(=O)Nc2ccc3sc(C)nc3c2)c(C)c1,–,2.23% (inactive)
COc1cccc(CN2Cc3cccc4c3[C@H](C=CC4)CC2=O)c1,–,-0.201% (inactive)
O=c1c(O)c(-c2ccc(O)c(O)c2)oc2cc(O)cc(O)c12,inactive and 79.4 µM (active),–
O=c1c(-c2ccc(Cl)cc2)nc2cnc(N3CCNCC3)nc2n1CCc1ccccc1,–,-11.2% (inactive)
COc1ccc(-c2nc3cnc(N4CCN(C)CC4)nc3n(-c3ccc(OC)cc3)c2=O)cc1,–,19% (inactive)
COc1ccc2c3c1O[C@H]1C[C@H](O)C=C[C@@]31CCN(C)C2,–,-4.36% (inactive)
CC(C)C(N)C(=O)NC(Cc1c[nH]c2ccccc12)C(=O)O (stereo not given),–,18.5% (inactive)
O=c1c(O)c(-c2cc(O)c(O)c(O)c2)oc2cc(O)cc(O)c12,35.5 µM (active) and 39.8 µM (active) and inactive,–
Cc1nc(N=Nc2ccc(S(=O)(=O)O)cc2S(=O)(=O)O)c(COP(=O)(O)O)c(C=O)c1O,inactive and 12.6 µM (active),–
CS(=O)(=O)Nc1cccc(-c2nccc(NCc3cccs3)n2)c1,–,-14.7% (inactive)
CCN(CC)CCOC[C@H]1O[C@@H](O)[C@H](OCCN(CC)CC)[C@@H](O)[C@@H]1O,–,17.7% (inactive)
N[C@@H](Cc1ccc(O)c(O)c1)C(=O)O,inactive,–
CCOc1ccc(S(=O)(=O)O)c2cccnc12,–,11.2% (inactive)
C[C@H](NC(=O)/C(C#N)=C/c1ccc(O)c(O)c1)c1ccccc1,89.1 µM (active) and inactive,–
CC(O)c1nc2ccccc2[nH]1 (stereo not given),–,5.07% (inactive)
O=c1oc2c(O)c(O)cc3c(=O)oc4c(O)c(O)cc1c4c23,inactive and 25.1 µM (active),–
Cc1ccc(C(=O)Nc2ccc(S(=O)(=O)O)c3cc(S(=O)(=O)O)cc(S(=O)(=O)O)c23)cc1NC(=O)c1cccc(NC(=O)Nc2cccc(C(=O)Nc3cc(C(=O)Nc4ccc(S(=O)(=O)O)c5cc(S(=O)(=O)O)cc(S(=O)(=O)O)c45)ccc3C)c2)c1,–,-22% [at 75.8 µM] (inactive)
Nc1ncnc2c1nc(Sc1ccc(Cl)cc1)n2[C@H]1OC2COP(=O)(O)O[C@@H]2C1O (stereo not given in full),0.316 µM (active),–

Structure (SMILES),Potency,"activity change, negative = inhibition"
COC(=O)N1CCC[C@@]2(CCN(Cc3nccs3)C2)C1,–,31.6% (inactive)
CC(=O)CC/C=C(\C)CC/C=C(\C)CC/C=C(\C)CCC=C(C)C,–,24.4% (inactive)
Cc1coc2c1C(=O)C(=O)c1c-2ccc2c1CCCC2(C)C,inactive,–
COc1ccc2[nH]cc(CCO)c2c1,inactive,–
CCCCCCCCCCCC[n+]1ccc(C)c2ccccc21,–,-26.9% (inactive)
CO[C@H]1C=CO[C@@]2(C)Oc3c(C)c(O)c4c(O)c(c(C=NN5CCN(C)CC5)c(O)c4c3C2=O)NC(=O)C(C)=CC=C[C@H](C)[C@H](O)[C@@H](C)[C@@H](O)[C@@H](C)[C@H](OC(C)=O)[C@H]1C,–,11% [at 39.6 µM] (inactive)
COc1cc(=O)n2c(c1C(=O)N(C)Cc1ccsc1)CCN(Cc1c(C)nc3sccn13)CC2,–,6.92% (inactive)
CO[C@H]1C=CO[C@@]2(C)Oc3c(C)c(O)c4c(O)c(cc(O)c4c3C2=O)NC(=O)/C(C)=C\C=C/[C@H](C)[C@H](O)[C@@H](C)[C@@H](O)[C@@H](C)[C@H](OC(C)=O)[C@@H]1C,–,-10.9% (inactive)
COc1cc(/C=C/C(=O)c2cccs2)cc(OC)c1OC,–,-2.5% (inactive)
O=C(Nc1ccc(C(=O)O)c(O)c1)c1ccccc1,–,4.9% (inactive)
C/C1=C2N=C(/C=C3N=C(/C(C)=C4\[N-]C(C(CC(N)=O)C4(C)CCC(=O)NCC(C)OP(=O)([O-])OC4C(CO)OC(n5cnc6cc(C)c(C)cc65)C4O)C4(C)N=C1C(CCC(N)=O)C4(C)CC(N)=O)C(CCC(N)=O)C\3(C)C)C(CCC(N)=O)C/2(C)CC(N)=O.[CH3-].[Co+3] (stereo not given),50.1 µM (active),–
Cc1ncc2c(c1CNC(=O)c1ccc3c(c1)OCO3)CCN(C(=O)c1cccc(-n3cccn3)c1)C2,–,6.43% (inactive)
COc1cc(N)c(N)cc1OC,inactive,–
Clc1ccc2ncnc(NCc3ccc4c(c3)OCO4)c2c1,–,14.1% [at 201 µM] (inactive)
CN(C)C(=O)CCSC(SCCC(=O)O)c1cccc(/C=C/c2ccc3ccc(Cl)cc3n2)c1 (stereo not given),–,-25.4% (inactive)
COc1ccccc1C1CN(CCNC(=O)c2cscn2)Cc2ccccc2O1 (stereo not given),–,-26.1% (inactive)
O=C(/C=C\c1ccc(O)c(O)c1)O[C@@H](Cc1ccc(O)c(O)c1)C(=O)O,–,11% (inactive)
O=C(Nc1ccc(Cl)cc1)Nc1ccc(Cl)c(Cl)c1,–,-10.1% (inactive)
O=C(c1cccc(F)c1)N1CCC[C@@]2(CCN(Cc3ccncc3)C2)C1,–,11.1% (inactive)
CCc1oc2ccccc2c1C(=O)c1cc(Br)c(O)c(Br)c1,100 µM (active),–
CC1CC[C@@]2(C(=O)O)CCC3(C)C(=CCC4[C@]5(C)CC(O)C(O)[C@](C)(CO)C5C(O)C[C@@]43C)C2C1C (stereo not given in full),–,-17.8% (inactive)
Cc1ccc2c(c1)C(=O)[C@@]1(O)CCN(c3ccccc3)C1=N2,inactive,–
